These results are taken from PubChem BioAssay AID651616 (The Scripps Research Institute Molecular Screening Center, 2012).

SMILES strings stand for the structures. In all, about 5,600 compounds went through this assay and about 4,400 (79%) were called active. So high a share suggests a set chosen from earlier hits. These entries were drawn from the full list. Values without a mark were called inactive. Rule as the data show it: active = inhibition above about 27%; inactive = the rest.

A word on the inhibition: it is the drop in the measured response relative to a control, in per cent.

Sequence of Fructose-bisphosphate aldolase (Mycobacterium tuberculosis (strain ATCC 25618 / H37Rv)) (P9WQA3 whole entry, looked up): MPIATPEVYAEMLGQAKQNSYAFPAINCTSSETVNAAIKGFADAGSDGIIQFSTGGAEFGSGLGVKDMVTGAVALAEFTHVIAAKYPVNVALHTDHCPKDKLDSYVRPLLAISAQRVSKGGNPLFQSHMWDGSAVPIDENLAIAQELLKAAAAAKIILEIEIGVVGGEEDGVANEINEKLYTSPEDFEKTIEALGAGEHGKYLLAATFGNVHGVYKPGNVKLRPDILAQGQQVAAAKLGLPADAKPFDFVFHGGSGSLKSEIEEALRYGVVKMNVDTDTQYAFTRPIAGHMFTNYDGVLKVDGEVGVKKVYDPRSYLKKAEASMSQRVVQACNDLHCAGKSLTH

The experiment has as its target Fructose-bisphosphate aldolase (Mycobacterium tuberculosis (strain ATCC 25618 / H37Rv)) (UniProt P9WQA3). In words: M. tuberculosis aldolase blockers, biochemical, fluorescence, strain H37Rv, confirmation (AID 651616).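 Also: 0% = vehicle wells and 100% = reference inhibitor wells.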 Conditions: purified M. tuberculosis FBA, fluorescence read-out, at 1 µM, active compounds read high.
For `COCCCNC(=S)N(CCN(C)C)Cc1cc2cc3c(cc2[nH]c1=O)OCCO3`, the inhibition is 43.2% (active). With `Cc1cc(C)c2c(n1)nn1c(-n3ccnc3)cc(C)nc21` the figure was -3.81%; with `Cc1ccc(S(=O)(=O)N2CCN(C(=O)CSc3cc(C)ccc3C)CC2)c(C)c1`, 164% (active); with `CCN(C(=O)COC(=O)c1ccc(COc2ccc3c(C)cc(=O)oc3c2)cc1)C1CCS(=O)(=O)C1` (stereo not drawn), 4.73%. With `CCOc1ccccc1C1CC(c2ccccc2)Nc2nc(N)nn21` (stereo not drawn) the figure was 185% (active); with `CC1(C(=O)NCc2ccco2)Cc2c(-c3ccc4c(c3)OCO4)ccnc2O1` (stereo not drawn), 7.76%. With `Cc1ccsc1C(=O)N[C@@H](C)c1nnc2ccccn12` the figure was 125% (active). Turning to `CC(C)C1Nc2c(C(=O)O)cccc2C(Nc2ccccc2C(=O)O)C1(C)C` (stereo not drawn), the inhibition was 95.8% (active). As for `CC(C)=NN1C(=O)c2ccccc2NC1(C)C`, the figure is 178% (active); as for `CCC(=O)Nc1ccc2nn(-c3ccc(F)cc3)nc2c1`, 88% (active). As for `COc1cccc(NC(=O)CN(C)C(=O)/C=C/c2cc(OC)ccc2OC)c1`, the figure is 105% (active); as for `COc1ccc(C2NC(=O)c3ccccc3N2)cc1` (stereo not drawn), 146% (active); as for `COC(=O)COc1cc(C)cc2oc(=O)c3c(c12)CCCC3`, 124% (active). As for `COCCN(CCOC)c1nc(N)c2c(N)nc3c(c2c1C#N)CC(=O)N3Cc1ccc(Cl)cc1`, the figure is 89.8% (active); as for `COc1ccc2[nH]c3c(=O)n(Cc4ccco4)cnc3c2c1`, 8.42%. Regarding `Cc1c(OC(C)C(=O)N[C@@H](Cc2ccccc2)C(=O)O)ccc2c3c(c(=O)oc12)CCCC3` (stereo partly drawn), the inhibition is 5.53%. For the molecule `Cc1cc(C)cc(NC(=O)CSc2ccccc2)c1`, the inhibition is 86.7% (active). With `Cc1nc2ccc(NC(=O)N3CCC(c4ccccc4)C3)cc2nc1C` (stereo not drawn) the figure was 98.1% (active); with `COc1ccc(-c2oc3ncnc(NCCCO)c3c2-c2ccc(OC)cc2)cc1`, 51.9% (active).

As for `CN(C(=O)COc1ccccc1)c1nnc(-c2ccncc2)s1`, the inhibition is 830% [above what the read-out allows, likely interference] (active). As for `COc1ccc(-c2cn3ccc(C)cc3n2)cc1`, the inhibition was 4.46%.

Consider `Brc1cnc2ccccc2c1N1CCCCC1`, for which the inhibition is 83.3% (active). With `OC[C@@H]1CN(Cc2cccs2)C[C@H](n2cnc3c(Nc4ccccc4)ncnc32)O1` the figure was 90.6% (active). As for `O=C(O)c1cccnc1Sc1ncnc2sc3c(c12)CCC3`, the figure is 59.7% (active); as for `CC(C)(C)OC(=O)NNc1c2ccccc2nc2ccccc12`, -3.52%; as for `O=C(NCCc1ccccc1)c1ccc2c(c1)N(Cc1ccccc1)CCS2`, 42.5% (active). As for `CN(C)Cc1c(O)ccc2c(=O)c(-c3ccccc3Cl)coc12`, the figure is 9.64%.

As for `CC(Nc1nc(N2CCOCC2)nc2ccccc12)c1ccccc1` (stereo not drawn), the inhibition was 56.5% (active). With `Cc1cc(C)c2c(NC(=O)C3CC3)nn(C)c2n1` the figure was 87.2% (active).

In the case of `CCOC(=O)COc1nc(C)cc(C(F)(F)F)c1C#N`, the inhibition was 39.2% (active). With `CCCC/C=C/c1cccc2nncn12` the figure was 68.8% (active); with `c1ccc(Cc2c(-c3ccco3)nc3c4ccccc4ccn23)cc1`, 137% (active); with `CCOC(=O)CSc1nc2c(c(=O)n(Cc3ccccc3Cl)c(=O)n2C)n1C`, 48.6% (active).

Regarding `C=CCn1c(N)c(C(=O)OCC(C)C)c2nc3ccccc3nc21`, the inhibition was 73.3% (active).

For the molecule `O=C(Nc1ncc2c(n1)-c1ccccc1OC2)c1ccc(Cl)cc1`, the inhibition is 93.8% (active). As for `NC(=O)C1CCN(C(=O)COc2ccc3c4c(c(=O)oc3c2)CCC4)CC1`, the figure is -0.32%; as for `O=C(Nc1ccc2nccnc2c1)c1ccco1`, 692% [above what the read-out allows, likely interference] (active); as for `Cc1cc(OCc2cc(C(=O)O)oc2C)c2c3c(c(=O)oc2c1)CCCC3`, 151% (active). Turning to `C[C@H]1CN([C@@H](C)CO)C(=O)c2cc(Br)cnc2O[C@H]1CN(C)S(=O)(=O)c1cccs1`, the inhibition is 8.79%.

Take `CCOC(=O)N1CCN(C(=O)c2cc3c(ccc4ccccc43)oc2=O)CC1`: the inhibition was 4.05%. As for `CNc1nc(-c2ccccc2)cc(-c2ccccc2)n1`, the inhibition is 76.6% (active). With `CC(C)OCCCNc1ncnc2c1[nH]c1ccc(F)cc12` the figure was 132% (active); with `CC1(C(=O)NCc2ccc(F)c(F)c2)Cc2c(-c3ccc4c(c3)OCO4)ccnc2O1` (stereo not drawn), 155% (active); with `O=C(CCC(=O)N/N=C/c1ccc(Br)o1)N/N=C/c1ccc(Br)o1`, 110% (active). As for `O=C(Nc1ccc(-c2nnc(-c3ccccc3)o2)cc1)C1CCCO1` (stereo not drawn), the figure is 1.4%. As for `CCN(CC)CCCNC(=O)c1cc2c(=O)[nH]c3ccc(C)cc3c2s1`, the figure is 137% (active). Turning to `Nc1ccccc1-c1nc2ccncc2[nH]1`, the inhibition was 3.13%.

Consider `CN(CCc1ccccn1)S(=O)(=O)c1ccc2c3c(cccc13)C(=O)N2`, for which the inhibition was 130% (active). As for `CC(=O)Nc1ccc(-c2nc3ccccc3o2)cc1`, the figure is 8.14%.

For `Cc1cc(=O)oc2c3c(cc(OCC(=O)NCC(O)c4ccccc4)c12)OC(C)(C)CC3` (stereo not drawn), the inhibition is 62% (active). With `Cc1cc(C)c2nc(-c3ccco3)cc(C(=O)O)c2c1` the figure was 3.93%; with `COc1ccc2sc(-c3ccc(N(C)C)cc3)c(-c3ccc4cc[nH]c4c3)c2c1`, 59.8% (active). Consider `O=C1C(=O)N(c2ccccc2)C(c2ccccc2)C1c1ccccc1` (stereo not drawn), for which the inhibition is 13.8%. Turning to `CC(OC(=O)c1ccccc1NCCO)C(=O)Nc1ccnn1C(C)C` (stereo not drawn), the inhibition was 81.6% (active). As to `c1cc(-c2ccc3[nH]ccc3c2)n2ccnc2c1`, the inhibition is 79.6% (active). With `CCOC(=O)c1[nH]c2ccc(OC)cc2c1NC(=O)N1CCOCC1` the figure was 130% (active); with `CC(=O)c1sc2nc(SCC(=O)N3CCCCC3)[nH]c(=O)c2c1C`, 76.2% (active); with `O=C(NCCN1CCOCC1)c1ccc2c(c1)N(Cc1ccc(Cl)cc1)CCS2`, 56.6% (active). Take `Cc1cccc(NC(=O)c2sc3nc(N4CCOCC4)c4c(c3c2N)CCCC4)c1`: the inhibition is 108% (active). With `CCOc1ccc2nc(Nc3nc4ccc(NC(C)=O)cc4s3)sc2c1` the figure was 19%; with `C#Cc1cc(N2CCN(C(=O)c3ccoc3)CC2)n2nc(-c3cccc(Cl)c3)cc2n1`, 85.9% (active); with `COc1ccc(NC(=O)N2CCC(Cc3ccccc3)CC2)cc1`, 40.8% (active). As for `COc1ccc(-n2cc(CNC3CCOCC3)c(-c3cccc(F)c3)n2)cc1`, the figure is 18.8%. As for `COc1ccc2oc(=O)c(C(=O)N3CCCC3)cc2c1`, the figure is 113% (active).

Consider `COCc1cc(=O)oc2cc(NS(=O)(=O)c3ccc(C)cc3)ccc12`, for which the inhibition is 62.7% (active). Take `CC(C)n1ncc2c(C(=O)NCc3ccccc3CN(C)C)cc(C3CC3)nc21`: the inhibition was 144% (active). As for `COCCCNC(=O)/C(C#N)=C/c1c(N2CCCCCC2)nc2ccccn2c1=O`, the figure is 60.9% (active).

In the case of `CCCCOc1ccc(-c2nnc(-c3ccco3)o2)cc1`, the inhibition is 174% (active). As for `O=C(c1cc(-c2ccco2)nc2ccccc12)N(Cc1nnc(-c2ccc(Cl)cc2)o1)C1CC1`, the inhibition is 120% (active). As for `CCCn1nc2cc(C(=O)NCc3ccccc3)ccc2c1OCC`, the figure is -3.79%.

With `CCOc1ccc(-c2nnc(-c3ccco3)o2)cc1`, the inhibition is 106% (active). With `COCCNc1cc(-c2ccccc2)nc2cc(-c3cccc(F)c3)nn12` the figure was 133% (active).

Consider `Cn1cc(-c2ccccc2)cc(C#N)c1=O`, for which the inhibition is 79.6% (active). As for `CC(C)(C)Nc1c(-c2cccs2)nc2ccccn12`, the figure is 146% (active); as for `CCN(C(=O)Nc1cccc2ccccc12)c1ccccc1`, 164% (active); as for `Cc1cc(=O)oc2c1ccc1ccccc12`, 88.8% (active). With `COc1nc(N=C(N)N)nc2c(C)cccc12` the figure was 108% (active); with `CCc1cc(=O)oc2cc(C)cc(OCC(=O)N3CCC[C@@H]3C(=O)O)c12`, 83.3% (active).

Take `O=c1oc2ccccc2cc1-c1cn(-c2ccccc2)c(=S)[nH]1`: the inhibition was 17.6%. As for `Nc1ccccc1C(=O)NC1CCCCNC1=O` (stereo not drawn), the figure is 151% (active); as for `Cc1ccc(-c2nc3ccccc3c(=O)n2-c2ccc(Br)cn2)cc1`, 98.1% (active); as for `CCCC1OC23CCCCC2C(C#N)(C#N)C1(C#N)C(=N)O3` (stereo not drawn), -0.85%.

In the case of `Cc1ccc2nc(-c3ccco3)c(Cc3cccc(Cl)c3)n2c1`, the inhibition is 94.1% (active). With `O=C(NCCN1CCOCC1)c1cc(-c2cccs2)nc2ccccc12` the figure was 8.64%; with `CC(C)(C)C(=O)Nc1cccc(-c2ccc[nH]2)n1`, 76.9% (active); with `CCc1c(C)nc2cc(-c3cccs3)[nH]n2c1=O`, 26.8%. On to `Cc1ccc(-c2nc(C#N)c(NCCCn3ccnc3)o2)cc1`, for which the inhibition was 41.3% (active). As for `O=C(Nc1cccc2ccccc12)N1CCN(Cc2ccc3c(c2)OCO3)CC1`, the figure is 72.6% (active); as for `COc1ccccc1-c1oc2ccccc2c1C#CCCCCO`, 170% (active). As for `COCCNc1nc(-n2nc(C)cc2C)nc2sc3c(c12)CCCC3`, the inhibition was 109% (active). With `CCc1cc(=O)oc2c(C)c(OCC(=O)N3CC[C@@]4(O)CCCC[C@H]4C3)ccc12` the figure was 130% (active).

Turning to `O=C(CN1C(=O)c2cccc3cccc(c23)C1=O)N1CCCCC1`, the inhibition is 70.8% (active). In the case of `COc1cc2nc(N3CCN(C(=O)[C@@H]4CCCO4)CC3)nc(N)c2cc1OC`, the inhibition was 109% (active). With `COc1ccc(-c2ccc(C(=O)NCCN3CCOCC3)c3occc23)c(C)c1` the figure was 72% (active). As for `O=C(O)/C=C/c1cn(-c2ccccc2)nc1-c1cccs1`, the figure is 92.4% (active). With `c1ccc2c(NC3C4CC5CC(C4)CC3C5)nc(N3CCOCC3)nc2c1` (stereo not drawn) the figure was 134% (active); with `Cc1c(CCC(=O)O)c(=O)oc2cc(OCc3ccc(Br)cc3)ccc12`, 4.1%.

With `Cc1cc(=O)n2[nH]c(-c3cccc(Cl)c3)cc2n1`, the inhibition was 107% (active).
